Assay results published in PubChem BioAssay AID588456 (National Center for Advancing Translational Sciences (NCATS), 2011).
About 55 (0.01%) of roughly 390,000 compounds were called active. A selection follows. Unmarked numbers belong to inactive results. Calls follow the shape of the dose curve; as a rule, active = well fitted inhibition curve with a large enough effect; inconclusive = small, poorly fitted or top-dose-only effect; inactive = no such curve, though single readings can be large or run the other way.

target: Thioredoxin reductase 1, cytoplasmic (Rattus norvegicus) (UniProt O89049); experiment: qHTS Assay for Substrates of Mammalian Selenoprotein Thioredoxin Reductase 1 (TrxR1): qHTS; conditions: purified TrxR1 substrate turnover, NADPH consumption readout; series mostly up to 114 µM; activity change, negative = substrate turnover: at the top concentration; also: nearly all actives have a fitted effect of over 50% in size
Sequence (O89049 whole entry, looked up): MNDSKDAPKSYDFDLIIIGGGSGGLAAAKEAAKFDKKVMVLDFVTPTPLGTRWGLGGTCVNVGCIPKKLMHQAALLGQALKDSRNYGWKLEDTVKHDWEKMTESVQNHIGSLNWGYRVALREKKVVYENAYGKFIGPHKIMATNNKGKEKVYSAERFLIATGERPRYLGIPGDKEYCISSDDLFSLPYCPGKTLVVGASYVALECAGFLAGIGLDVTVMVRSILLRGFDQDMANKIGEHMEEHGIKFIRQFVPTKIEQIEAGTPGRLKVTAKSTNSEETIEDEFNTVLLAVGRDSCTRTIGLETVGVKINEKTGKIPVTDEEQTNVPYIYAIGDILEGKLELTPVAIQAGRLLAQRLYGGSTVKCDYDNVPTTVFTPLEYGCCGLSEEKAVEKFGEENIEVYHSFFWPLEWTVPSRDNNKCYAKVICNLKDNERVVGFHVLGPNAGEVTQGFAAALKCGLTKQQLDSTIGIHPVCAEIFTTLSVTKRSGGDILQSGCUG
Text: The selenoprotein thioredoxin reductase (TrxR; EC 1.8.1.9) is a FAD containing homodimeric pyridine nucleotide-disulfide oxidoreductase with many cellular roles. Together with NADPH and its prime substrate thioredoxin (Trx), the enzyme forms the core of the Trx system. The mammalian Trx system exerts a wide spectrum of functions including redox regulation, antioxidant defense, regulation of transcription factors as well as support of cell growth and replication. Many of these functions involve the reduction of Trx, which may subsequently reduce a number of different substrates including ribonucleotide reductase, peroxiredoxins or NFkB. Mammalian TrxR itself also has a broad substrate specificity, reducing both protein and non-protein substrates, including low molecular weight compounds such as dehydroascorbate, lipoic acid, ubiquinone, and juglone. In addition, several drugs in clinical use for anticancer treatment are indeed known to target TrxR1.
This BioAssay is a validation of an NADPH fluorescence-based, dual-purpose qHTS rTrxR1 assay designed to find potential inhibitors and substrates of rTrxR1. For this particular BioAssay, actives are potential substrate. See related BioAssay for inhibition data deposition.
NIH Molecular Libraries Probe Production Network [MLPCN]
NIH Chemical Genomics Center [NCGC]
Assay Provider: Elias Arner, Karolinska Institute
Assay protocol: 2 uL of reagents (buffer in column 4 as negative control and 90 nM rTrxR1 in columns 1-3 and 5-48) were dispensed into Greiner black solid-bottom 1,536-well assay plates, followed by 1 uL of NADPH (400 uM final concentration) to each well. The plates were centrifuged at 1000 rpm for 15 seconds and subsequently incubated for 5 min at room temperature (~22 deg C) to allow for rTrxR1 reduction. Compounds (23 nL) were then transferred via Kalypsys pin tool equipped with 1536-pin array (10 nL slotted pins, V&P Scientific, San Diego, CA). In addition, a duplicate 2-fold serial dilution of the control compounds auranofin, a known gold-based TrxR1 inhibitor, and juglone (5-hydroxy-1,4-naphthoquinone), a natural TrxR1 substrate, were pin-transferred to columns 2 and 3, respectively. After incubation for 15 min at room temperature (~22 deg C), 1 uL of selenite (400 uM final concentration) were dispensed to each well. The plate was immediately transferred to a ViewLux high-throughput CCD imager (PerkinElmer), wherein kinetic measurements of NADPH fluorescence (Ex 340 nm, Em 450 nm) were acquired (8 minute kinetic read, see Table 1). Read 1 was utilized to assess the capacity of a compound to serve as an rTrxR1 substrate, i.e. a decrease in NADPH fluorescence compared to the no-compound background is an indication of a substrate behavior for that particular compound. For inhibitory activity of a compound, delta values, computed as the difference in fluorescence intensity between the first and last reads of an 8-minute time kinetic window, were used. All reagents were diluted in an assay buffer consisting of 50 mM Tris-HCl, pH 7.5, 2 mM EDTA, and 0.01% Tween-20.
Throughout the screen, reagent bottle and all liquid lines were made light-tight to minimize reagent degradation. All screening operations were performed on a fully integrated robotic system (Kalypsys, San Diego, CA) containing one RX-130 and two RX-90 anthropomorphic robotic arms (Staubli, Duncan, SC). Library plates were screened starting from the lowest and proceeding to the highest concentration, and a 'double-pinning' step of the highest concentration was required to access higher concentrations of compounds. Vehicle-only plates, with DMSO being pin-transferred to the columns 5-48, were inserted uniformly at the beginning and the end of each library in order to monitor and record any shifts in the background, which can be affected by reagent dispensers or loss in enzyme activity over time. […]
% is scaled to controls: 0 for no effect and ±100 for the full control effect.

Structure (SMILES)	activity change, negative = substrate turnover
O=C(O)c1c(Br)c(Br)c(Br)c(Br)c1C1c2ccc(O)cc2Oc2cc(O)ccc21	-0.493%
O=C(NCCCO)C(=O)Nc1c2c(nn1-c1ccc(F)cc1)CSC2	-2.34% [at 57.1 µM]
C(=Nc1ccc(/C=C/c2ccnc3ccccc23)cc1)c1cc2c3c(c1)CCCN3CCC2	-2.53%
Cc1ccc2nc3c(cc(C(=O)NC4CCCCC4)c(=N)n3C(C)C)c(=O)n2c1	203%
Cc1ccc(CN(C(=O)COc2ccc(Cl)cc2C)C2CCS(=O)(=O)C2)o1 (configuration not stated)	-0.557%
CCOc1n[nH]c(-c2ccccc2)n1	-11%
COc1ccc(CCNC(=O)CCCCn2c(=O)c3ccccc3n(Cc3ccccc3C)c2=O)cc1OC	-7.44%
CS(=O)c1ccc(/C=C2\C=Cc3ccccc32)cc1 (configuration not stated)	1.35% [at 0.0914 µM]
COc1ccccc1NC(=O)C1=C(C)Nc2ncnn2C1c1sccc1C (configuration not stated)	3.43% [at 57.1 µM]
Cc1ccc(C2C=C(c3ccc(Cl)cc3)Nc3nc(NC(=O)CCC(=O)O)nn32)cc1 (configuration not stated)	19% [at 57.1 µM]
C/C=C/NNC(=O)Cc1ccc(OC)cc1	4.71%
CCOC(=O)c1ccc(NC(=O)CCS(=O)(=O)c2ccc3c(c2)oc(=O)n3C)cc1	2.83%
COCCCNC(=O)c1ccc(NC(=O)c2nsc3ccccc23)cc1	1.31% [at 57.1 µM]
CC1(C)C=Cc2c(ccc(C(=O)/C=C/c3ccccc3)c2O)O1	6.76%
CCN(CC)/[N+]([O-])=N/OCOC(=O)Cc1c(C)n(C(=O)c2ccc(Cl)cc2)c2ccc(OC)cc12	12.6% [at 0.457 µM]
CC(=O)/C(C)=N/O	3.07% [at 57.1 µM]
COc1ccc(CN(Cc2ccccc2)C(=O)c2ccc(O)cc2)cc1COc1ccc(NC(C)=O)cc1	-9.25%
O=C(CSc1nc2c(c(=O)[nH]1)CN(Cc1ccc(F)cc1)CC2)Nc1ccccc1Cl	17.6%
O=C(COc1ccccc1)OCc1cc(=O)n2nc(-c3cccs3)sc2n1	0.495% [at 57.1 µM]
Cc1cccc(NC(=O)COC(=O)c2ccccc2OCc2cccc(Br)c2)c1	-1.38%
CN(C)C1=C2C=CC=CC2/C(=C2/C=Cc3ccccc32)C=C1 (configuration not stated)	-4.06%
CSc1nc(-c2ccccc2Cl)nc2c1Cc1c(CO)cnc(C)c1O2	-7.75%
CN(C)c1ccc(/C=C/c2sc3ccccc3[n+]2C)cc1	-3.98%
Cc1cccc(NC(=O)c2ccc3nc(C(C)C)oc3c2)c1C	4.38% [at 57.1 µM]
O=C(Nc1ccccc1C(F)(F)F)c1nc(S(=O)(=O)Cc2ccccc2F)ncc1Cl	-1.77%
CN(C)c1ccc(/C=C/C=C/c2ccnc3ccccc23)cc1	-10.2%

Structure (SMILES)	activity change, negative = substrate turnover
CCCCCCC1(C)NC(c2ccc3c(c2)OCO3)=CC(c2ccccc2O)N1 (configuration not stated)	-0.425%
SCc1nc2ccc(Cl)cc2[nH]1	6.82%
Cc1ccc2nc(COc3cccc(NC(=O)Nc4ccc(C)c(Cl)c4)c3)cc(=O)n2c1	4.87% [at 57.1 µM]
O=C1C[C@H]2C=CCc3cccc(c32)CN1Cc1ccccc1	1.88%
O=C1CCC[C@@H]2C[C@@]3(C[C@@H]4CCN1[C@H]24)Nc1ccccc1NC3=NCc1ccccc1	0.601%
CCCCOc1ccc(CN2C(=O)C(=O)c3cc(Br)cc(C)c32)cc1OC	-13.6%
CCN(CC)c1ccc(/C=C/c2c(C)cnc3ccc(C)cc23)cc1	0.74%
CCOc1ccc(CCNC(=O)Cn2nc(CC)n3c(cc4sc(CC)cc43)c2=O)cc1OCC	5.63%
CCC(C)N(c1ccc(/C=C/c2ccnc3ccccc23)cc1)C(C)CC (configuration not stated)	-24.3%
O=C(COc1ccccc1C(=O)Nc1ccccc1)Nc1cccc(F)c1	-2.82%
CCCCOc1ccc(C(=O)NO)cc1	7.06%
Cc1ccc(-c2nc(=N)sn2Cc2ccccc2)cc1	-7.18%
C[N+]1(CC(=O)c2cccs2)CCOCC1	-3.03%
COc1ccccc1OCCNCC(O)COc1cccc2[nH]c3ccccc3c12 (configuration not stated)	1.64% [at 57.1 µM]
CN(C)c1ccc(/C=c2\[nH]c(=O)/c(=C/c3ccc(N(C)C)cc3)[nH]c2=O)cc1	0.801%
Cc1ccc(-n2nc(C)c(C(=O)O)c2-n2cccc2)cc1	6.47%
OC(CBr)CN1CCCCC1 (configuration not stated)	2.77%
O=C(O)/C(=C/c1c(C(=O)O)[nH]c2cc(Cl)cc(Cl)c12)c1ccccc1	4.79% [at 57.1 µM]
Cc1ccc(-c2nnc(Nc3ccc(OCC(N)=O)cc3)c3ccccc23)cc1S(=O)(=O)NCC1CCCO1 (configuration not stated)	5.43%
CCc1cccc(NC(=O)c2cnc(N3CCOCC3)c3ccccc23)c1	-3.11% [at 57.1 µM]
CCC(=O)N1CCc2cc(Br)cc(S(=O)(=O)NCc3ccc(Cl)cc3)c21	-5.84%
Cc1cc2oc(C(=O)N(Cc3ccc(Cl)cc3)Cc3ccco3)c(C)c2cc1Cl	-6.31%
O=C(C[n+]1ccncc1)c1ccc2c(c1)CCCC2	-3.94%
CNCCCOc1cc2nc(N3CCCN(C)CC3)nc(NC3CCN(C)CC3)c2cc1OC	72.1%
C=CCNC(=O)c1ccc2nc(-c3ccco3)c(-c3ccco3)nc2c1	5.41%
Clc1cccc[n+]1CCCC[n+]1ccccc1Cl	-4.62%
